# Screens from PubChem BioAssay.
# An excerpt weighted towards active compounds, which were near 1.2% of everything screened.
# RGS7-Gao reg = regulators of human RGS7-Galphao interaction; Multiplexed bead flow cytometry, RGS7-Galphao binding; actives lie on both sides; binding response (% of control), % at 10 µM; hit rate 0.35% among 220,000; AID 1439; in the data active = binding response below about 49% or above about 150%; inconclusive = no clear call, values can overlap the other calls; inactive = in between;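 also: fluorescent Galphao held in activated GDP-AlF4 state binding bead-coupled RGS7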
# GSH bead fluor = GSH bead compound fluorescence profile; GSH beads flow cytometry, compound fluorescence 488/530 nm; hits give high values; fluorescence (KMESF) at 10 µM; hit rate 0.25% among 190,000; in the data active = fluorescence above about 89;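 also: glutathione beads carrying GST-tagged Bcl family fusion proteins plus one bare bead set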
# RGS8-Gao reg = human RGS8-Galphao interaction regulation | P09471 | multiplexed bead flow cytometry, RGS8-Galphao binding; actives lie on both sides | response (percent of control binding), % at 10 µM | hit rate 0.34% among 220,000 | AID 1423; in the data active = response below about 60% or above about 140%; inactive = in between;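 also: Galphao activated as the GDP aluminium fluoride complex binding bead-coupled RGS8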
# RGS4-Gao reg = human RGS4-Galphao interaction regulation | hit rate 0.33% among 220,000 | binding response (% of control), % at 10 µM | Multiplexed bead flow cytometry, RGS4-Galphao binding; actives lie on both sides | P09471; in the data active = binding response below about 49% or above about 150%; inactive = in between;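 also: fluorescent Galphao activated with aluminum fluoride binding bead-coupled RGS4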
# Avidin bead fluor = compound fluoresces at 488/530 nm on avidin beads; hit rate 0.38% among 220,000; compound fluorescence 488/530 nm, flow cytometry; hits give high values; fluorescence (KMESF) at 10 µM; in the data active = fluorescence above about 47
# RGS16-Gao HTS = regulators of human RGS16-Galphao interaction; O15492+P09471; bead-based flow cytometry RGS16-Galphao binding, fluorescence; actives lie on both sides; binding response (% of control), % at 10 µM; hit rate 0.38% among 220,000;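 also: Galphao activated by GDP with aluminum fluoride before binding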
# Target sequence (O15492 whole entry, looked up): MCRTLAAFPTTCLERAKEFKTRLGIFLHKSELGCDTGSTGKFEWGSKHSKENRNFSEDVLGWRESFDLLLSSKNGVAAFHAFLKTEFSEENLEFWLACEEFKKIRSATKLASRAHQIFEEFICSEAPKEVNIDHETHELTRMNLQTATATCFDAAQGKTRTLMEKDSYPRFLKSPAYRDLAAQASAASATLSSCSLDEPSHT
# Target sequence (P09471 whole entry, looked up): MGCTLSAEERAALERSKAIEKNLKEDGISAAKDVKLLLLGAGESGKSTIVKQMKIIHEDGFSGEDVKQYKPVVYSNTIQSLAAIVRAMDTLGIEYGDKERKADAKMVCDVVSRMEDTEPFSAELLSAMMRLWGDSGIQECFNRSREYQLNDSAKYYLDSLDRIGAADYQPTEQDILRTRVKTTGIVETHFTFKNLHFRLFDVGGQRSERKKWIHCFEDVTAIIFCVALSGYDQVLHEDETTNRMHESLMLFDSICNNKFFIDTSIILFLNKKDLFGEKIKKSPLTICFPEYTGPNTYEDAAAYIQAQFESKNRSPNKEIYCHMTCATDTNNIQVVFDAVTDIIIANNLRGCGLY
# RGS4-Gao HTS = RGS4-Galphao interaction regulator (human) | shares compounds with RGS16-Gao HTS | multiplexed bead flow cytometry, RGS–Galpha-o binding | RGS4–Galpha-o binding response, % at 10 µM | hit rate 99% among 1,600;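 also: fluorescently labeled Galpha-o bound to GDP with aluminium fluoride binding biotinylated RGS beads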
# Avidin counter = biotin-avidin bead binding disruption counter-screen; shares compounds with RGS16-Gao HTS; streptavidin beads, fluorescein-biotin binding, flow cytometry; inhibition, % at 10 µM; 1,700 tested, under 10 active; AID 1783;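 active = inhibition above 50%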;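 also: median green fluorescence of gated singlet beads compared with DMSO control wells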
# RGS8-Gao confirm = confirmation of regulators of human RGS8-Galphao interaction; shares compounds with RGS16-Gao HTS; bead-based flow cytometry RGS8-Galphao binding, fluorescence; actives lie on both sides; binding response (% of control), % at 10 µM; hit rate 3% among 1,700; in the data active = binding response below about 72% or above about 130%; inactive = in between;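 also: Galphao activated as GDP AlF4 complex before binding bead RGS8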
# RGS7-Gao confirm = RGS7-Galphao interaction regulation, single point confirmation; shares compounds with RGS16-Gao HTS; bead-based flow cytometry RGS7-Galphao binding; actives lie on both sides; response (percent of control binding), % at 10 µM; hit rate 7.8% among 1,700; in the data active = response below about 75% or above about 130%; inactive = in between;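 also: fluorescent Galphao activated with GDP and aluminum fluoride binding bead-coupled RGS7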
# RGS16-Gao conf = RGS16-Galphao interaction regulation, single point confirmation; bead-based flow cytometry, RGS16-Galphao binding; actives lie on both sides; shares compounds with RGS16-Gao HTS; hit rate 4% among 1,700; response (% of control binding), % at 10 µM; in the data active = response below about 74% or above about 130%; inactive = in between;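 also: Galphao activated as the GDP aluminium fluoride complex binding bead-coupled RGS16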
# RGS4-Gao confirm = confirmation of regulators of human RGS4-Galphao interaction; hit rate 4% among 1,700; binding response (% of control), % at 10 µM; RGS4-Galphao binding, multiplexed bead flow cytometry; actives lie on both sides; shares compounds with RGS16-Gao HTS; in the data active = binding response below about 74% or above about 130%; inactive = in between
# RGS19-Gao conf = confirmation of regulators of human RGS19-Galphao interaction | shares compounds with RGS16-Gao HTS | bead-based flow cytometry RGS19-Galphao binding; actives lie on both sides | response (percent of control binding), % at 10 µM | hit rate 5% among 1,700 | AID 1841; in the data active = response below about 50% or above about 160%; inactive = in between
# Numbers stand for hits; - = inactive; ? = inconclusive; . = no result given; [ ] = dose if it differs, or a comment. Unless noted, no rule for the calls is given here.
SMILES,RGS7-Gao reg,GSH bead fluor,RGS8-Gao reg,RGS4-Gao reg,Avidin bead fluor,RGS16-Gao HTS,RGS4-Gao HTS,Avidin counter,RGS8-Gao confirm,RGS7-Gao confirm,RGS16-Gao conf,RGS4-Gao confirm,RGS19-Gao conf
Nc1nc(-c2ccccc2)[nH]c(=O)c1N,-,-,-,-,-,-,.,-,-,-,-,-,-
Cc1cccc(NC(=O)N2CCCC2C(=O)Nc2ccccc2)c1 (stereo not given),-,-,-,-,-,-,.,.,.,.,.,.,.
C[C@H](NC(=O)c1nc[nH]c1C(=O)NCc1ccccc1)C(=O)OC(C)(C)C,26,-,42,39,-,-,.,-,-,-,-,-,-
CCOC(=O)c1cc(OCC(=O)NC(C)C(C)C)cc(C(=O)OCC)c1 (stereo not given),-9.7,-,6.1,-31,-,-19,.,-,-,-,-,-,-
Cc1cc(C)c(NS(=O)(=O)c2ccc(NC(=O)/C=C/C(=O)O)cc2)c(C)c1,-0.2,-,12.0,9.7,-,1.1,.,-,-,-,-,-,-
O=C(N/C=N/OCc1cccc(C(F)(F)F)c1)N1OC[C@@H]2COc3ccc4ccccc4c3[C@@H]21,-,-,-,-,-,-,.,.,.,.,.,.,.
COc1nc(N)c(S(=O)(=O)c2ccccc2)cc1C#N,-,-,145[activator],-,-,-,124,-,-,-,-,-,-
N#Cc1c(C(F)(F)F)cc(C2CC2)[nH]c1=O,184.4[activator],-,-,-,85,-,108.6,-,-,-,-,-,-
S=c1[nH]nc(-c2ccc3ccccc3n2)n1-c1ccc(Cl)cc1,-,-,-,-,-,176.9[activator],110.4,-,-,-,-,-,-
CC(C)c1onc(C(=O)N2CCCCC2C)c1[N+](=O)[O-] (stereo not given),23,-,30,28,-,-,.,-,-,-,-,-,-
NC(=O)c1ccc(C23CC4CC(CC(C4)C2)C3)o1,-,-,-,-,-,202.2[activator],100.6,-,-,-,-,-,-
CN(C)CCC(O)(c1ccccc1)c1ccccc1,-,-,-,-,-,-,.,.,.,.,.,.,.
C/C=C(\C)C(=O)NCCN1C2=NC[C@H](Cc3ccccc3)N2C[C@H]1Cc1ccc(O)cc1,20,-,24,34,-,19,.,-,-,-,-,-,-
CCOc1ccccc1NC(=O)C(Sc1nnnn1C)c1ccccc1 (stereo not given),?,-,-,-,-,-,.,.,.,.,.,.,.
CCCOc1ccc(-c2nc(-c3ccc(N)cc3)cs2)cc1,?,.,-,-,.,-,.,.,.,.,.,.,.
CN(C)S(=O)(=O)c1cccc(NC(=S)NN=C(Cc2ccccc2)Cc2ccccc2)c1,-,-,54,-,-,-,91,-,-,-,-,-,-
N#CC1=C(N)N(c2ccccc2)C2=C(C(=O)CCC2)C1c1ccsc1 (stereo not given),-,-,-,-,-,16,96,-,-,-,-,-,-
